Assay outcomes deposited in PubChem by National Center for Advancing Translational Sciences (NCATS).
DRD3 agonist = agonists of human D3 dopamine receptor; D3R DiscoveRx beta-arrestin cells, luminescence, 90 min; AID 652048; max activation, %; hit rate 0.58% among 410,000; in the data active = max activation above about 30%; also: 0% is about no effect
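Agonist-mode cell screen: cells plated at 1500/well and incubated overnight at 37 °C, then exposed to library compounds for 90 min at 37 °C. Detection reagent was added for 30–60 min at room temperature, and luminescence was read.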
D1 ag = agonists of human D1 dopamine receptor; P21728; HEK293 T-REx D1 cells, calcium flux, agonist mode; activation, % at 2 µM; hit rate 1% among 360,000; AID 504660; in the data active = activation above about 30%; also: 0% is about no effect
Target sequence (P21728 whole entry, looked up): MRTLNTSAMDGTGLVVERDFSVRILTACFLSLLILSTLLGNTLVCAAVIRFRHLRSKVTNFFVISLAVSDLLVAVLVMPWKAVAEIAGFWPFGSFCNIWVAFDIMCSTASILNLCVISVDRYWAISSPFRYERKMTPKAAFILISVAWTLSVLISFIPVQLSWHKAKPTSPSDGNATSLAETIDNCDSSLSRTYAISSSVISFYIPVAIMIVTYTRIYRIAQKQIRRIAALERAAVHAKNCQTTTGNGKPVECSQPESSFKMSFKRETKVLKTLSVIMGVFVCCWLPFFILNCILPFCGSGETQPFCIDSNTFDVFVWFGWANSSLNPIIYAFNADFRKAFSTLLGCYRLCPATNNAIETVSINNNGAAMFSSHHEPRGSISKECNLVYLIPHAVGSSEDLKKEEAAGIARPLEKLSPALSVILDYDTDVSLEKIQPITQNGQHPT
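Inducible HEK293 T-REx D1 cells, force-coupled to calcium signalling, were plated at 4000 cells/well with tetracycline and held overnight at 30 C. After no-wash calcium dye loading, compound-evoked calcium rise over 180 s flagged agonists.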
D1 potentiator = enhances dopamine response at the human D1 receptor; hit rate 0.036% among 360,000; potentiation, % at 10 µM; AID 504651; HEK293 TREx D1 cells, calcium flux, dopamine EC20 potentiation; in the data active = potentiation above about 30%; also: 0% is about no effect
D1 antagonist = antagonists of human D1 dopamine receptor | hit rate 3.2% among 360,000 | P21728 | HEK293 TREx D1 cells, calcium flux, dopamine EC80; active compounds read low | activity change, negative = inhibition, % at 10 µM; in the data active = activity change below about -30%; also: % is scaled to controls: 0 for no effect and ±100 for the full control effect
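Kinetic fluorescence of a calcium dye serves as the read-out. D1-expressing Hek293 Trex cells, induced overnight at 30 C, are exposed to compound for 180 s before an EC80 dopamine addition, then read 180 s further.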
DRD3 antagonist = blocks the human D3 dopamine receptor; D3R cells, DiscoveRx beta-arrestin luminescence, antagonist mode; active compounds read low; max response, negative = inhibition, %; hit rate 2.5% among 360,000; in the data active = max response below about -50%; inconclusive = no clear call, values can overlap the other calls; also: % is scaled to controls: 0 for no effect and ±100 for the full control effect
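Cells plated overnight at 1500 cells/well, then exposed to library compounds with dopamine controls for 90 minutes at 37 degrees C. DiscoveRx reagent added for 30–60 minutes at room temperature; luminescence read, quantitative HTS format.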
Starred values were filed as active, the others as inactive; ? = inconclusive; nt = no result given. In the library only some 6% were active in any assay of this set; here they are far more common.

SMILES	DRD3 agonist	D1 ag	D1 potentiator	D1 antagonist	DRD3 antagonist
CCS(=O)(=O)N1CCc2cc(C(=O)NCc3ccc(Cl)cc3)ccc21	-5	2	-2	-8	nt
Cn1ccc2c(N(Cc3ccccc3)Cc3ccccc3)cc3c(c21)C1CCC3O1 (centres undefined)	-4	nt	nt	nt	7
Cc1ccc(NC(=O)Cn2c(=O)n(Cc3ccccc3)c(=O)c3c(C)c(C)sc32)c(C)c1	7	-1	1	-8	nt
CSc1nc2sc3c(c2c(=O)n1C)CCC3	7	1	-1	-35*	6
CN1CCN(Cc2c(C#N)c3ccccc3n2C)CC1	-5	4	-5	-2	-6
O=C(Nc1ccc(F)cc1)N1CCN(CCc2ccccc2)CC1	-5	1	-4	nt	3
O=[N+]([O-])c1cc(/C=N\O)ccc1Oc1ccc(F)cc1	-6	1	-4	-53*	-27
CCOC(=O)N1CCc2c(sc(NCc3ccc(OC)c(Br)c3)c2C(=O)Nc2cc(OC)ccc2OC)C1	9	2	-4	-2	nt
O=C(Cn1c(=O)n(Cc2ccccc2)c(=O)c2oc3ccccc3c21)Nc1ccc(Cl)cc1	0	2	-3	14	nt
CC(C)NC(=O)C1CCN(c2nc3ccccc3nc2C(F)(F)F)CC1	3	5	-3	-7	nt
Cc1ccc(NC(=O)CN2CCN(S(=O)(=O)c3cccs3)CC2)cc1S(=O)(=O)N(C)C	-15	5	-10	-36*	-19
Cc1cccc(CSCc2ccc(C(=O)NCCc3ccccc3)o2)c1	-7	11	-2	-79*	nt
CCOC(=O)N1CCN(c2ccc(S(=O)(=O)N(Cc3ccccc3)Cc3ccccc3)cn2)CC1	3	27	-6	-31*	17
CC(C)(C)C(=O)C(Cc1ccccc1)n1cncn1 (centres undefined)	3	2	0	-2	-55*
O=C(c1ccccc1)N1CCN(C(=O)c2ccc3c(c2)OCCO3)CC1	-8	1	-3	-39*	-16
COc1ccc(CNC(=O)CCc2c(C)nc3nc(CNC(=O)OC(C)(C)C)nn3c2C)cc1	8	2	0	4	nt
CN1CCN(C(=O)c2ccccc2NS(=O)(=O)c2ccc(F)cc2)CC1	-23	0	1	9	-63*
Cc1ccc(NC(=O)CN(C)C(=O)c2ccc(Cl)nc2)cc1	-16	0	-5	0	-84*
COc1ccc(-n2ncc(C(C)NS(=O)(=O)c3ccc(C(C)=O)cc3)c2C)cc1 (centres undefined)	-2	2	-3	2	1
COc1cc(O)c(C(CCN2CCCC2)c2ccc(N(C)C)cc2)c(OC)c1 (centres undefined)	-10	5	-5	-2	4
CC1=C(C(=O)N2CCCCCC2)CC(CC(=O)NCC2CCCCC2)C(=O)N1Cc1ccc(F)cc1 (centres undefined)	-8	nt	nt	nt	-64*
CC1CCN(S(=O)(=O)c2cnc(Cl)c(Br)c2)CC1	3	56*	-6	3	6
N/C(=N\OC(=O)c1ccccc1)c1cccnc1	0	3	2	-50*	-1
CCCCOc1ccccc1C(=O)N(Cc1cccc(F)c1)C1CCS(=O)(=O)C1 (centres undefined)	3	0	4	4	nt
Oc1c(C(Nc2ccccn2)c2cccnc2)cc(Cl)c2cccnc12 (centres undefined)	-5	7	5	-3	-121*
SMILES	DRD3 agonist	D1 ag	D1 potentiator	D1 antagonist	DRD3 antagonist
OC1(c2cccc(F)c2)CCN(Cc2ccncc2)CC1	-7	3	2	-1	-78*
O=C1CN(C(=O)COC(=O)c2ccccc2Br)c2ccccc2N1	-17	22	nt	-16	-55*
CCOc1ccccc1Nc1ccnc2cc(Cl)ccc12	-2	5	-6	-12	5
COc1ccc(-c2nc(-c3ccc(NC(=O)c4ccc(Br)o4)cc3)no2)cc1OC	38*	5	-6	5	61
COC(=O)CC1Oc2ccc(Cl)cc2-n2cc(-c3ccc(F)cc3)nc21 (centres undefined)	50*	2	-1	3	nt
Cn1cc(CNCc2cn(C)nc2-c2ccc(C3CCCCC3)cc2)cn1	-3	23	-10	-38*	0
CCc1cccc(NC(=O)CSc2ncc3c(n2)-c2ccc(Cl)cc2N(Cc2ccccc2)S3(=O)=O)c1	-12	6	4	-8	nt
CCn1c(SCc2cccc(Br)c2)nnc1-c1nonc1NC(C)=O	-7	7	3	13	nt
Cc1cc(Cl)c(OCCOCCN2CCC(C)CC2)c(Br)c1	-29	34*	-14	7	-56*
COc1ccc2c(c1)c1c(c(=O)n(-c3cccc(C)c3)c(=O)n1CC(=O)NCC1CCCO1)n2C (centres undefined)	4	-1	-2	-10	nt
Cc1ccc(SCc2nc(-c3ccc(C(=O)NCC(C)c4ccccc4)cc3)oc2C)cc1 (centres undefined)	-14	30*	4	-5	nt
COc1ccccc1CN1CCC(CNC(=O)c2cnn(-c3ccc(C)c(C)c3)c2C2CCN(C(=O)OC(C)(C)C)CC2)CC1	-16	9	2	27	nt
CCc1ccc2nc(SCC(=O)N(CC)CC)c(C#N)cc2c1	-2	1	-8	-46*	12
COc1ccccc1N1CCN(c2ccc(=O)n(CC(=O)O)n2)CC1	4	-1	-2	-1	nt
CC(C)NCCOc1cccc(Br)c1	-2	3	-5	13	-75*
CCOC(=O)C1=C(O)c2ccccc2C(=O)/C1=C\c1ccc(C)cc1	3	34*	1	-14	-9
CCN(CC)CC#CCC(O)(c1ccccc1)c1ccccc1	-19	4	-1	6	-79*
O=C(Nc1cccc(C(F)(F)F)c1)c1cc(CN2CCOCC2)on1	-5	6	-6	-13	nt
Cc1cccc(CN2CCN(c3ncccn3)CC2)c1	8	-2	-3	-20	-25
CCN(CC)C(=O)c1ccc(-c2nnc(Nc3ccc(O)cc3)c3ccccc23)cc1	2	0	43*	-3	14
CCn1cnc2c1c(=O)n(CC(=O)Nc1ccc3c(c1)OC(F)(F)O3)c(=O)n2Cc1ccccc1	3	2	3	8	-50*
Cc1ccc(NS(=O)(=O)c2cccc(C(=O)NCC(c3cccs3)N(C)C)c2)cc1 (centres undefined)	-18	15	-2	-4	-24
Fc1ccc(Nc2nc(NCc3ccco3)c3ccccc3n2)cc1	-15	23	-19	-46*	-25
O=C(N1CCN(Cc2ccccc2)CC1)C12CC3CC(CC(C3)C1)C2	1	1	-4	5	-65*
CCn1c(NCc2c[nH]c3ccccc23)nc2ccccc21	9	nt	nt	nt	10
O=C(NNc1ccc(C(F)(F)F)cc1[N+](=O)[O-])c1ccc(NS(=O)(=O)c2ccc(F)cc2)cc1	-25	0	-3	4	-73*
COc1ccc(S(=O)(=O)N(CC(=O)NCCSc2ccc(C)cc2)c2ccc(C)cc2)cc1	1	56*	2	-19	nt
COc1ccc(NC(=O)CCS(=O)(=O)c2cccc3nonc23)c(OC)c1	10	0	1	-45*	1
COC(=O)CS(=O)(=O)c1nc2ccccc2nc1N1CCCCC1	-4	1	-1	-3	nt
O=C(CCC1N=C2c3ccccc3N=C(SCc3ccccc3Cl)N2C1=O)NCCc1ccccc1 (centres undefined)	-11	9	-1	9	nt
